This note sets out measurements from PubChem BioAssay (EPA / NIEHS).

Assay [1] has as its target Estrogen-related receptor gamma (Homo sapiens) (UniProt P62508). Description: ATG_ERRg_TRANS: Attagene TRANS-FACTORIAL HepG2 Assay for human Estrogen-Related Receptor gamma (ERRg) (AID 2282977).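 Further: hits increase reporter signal over DMSO so potencies reflect activators.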 The settings on record: HepG2 Attagene TRANS reporter, ERRg transactivation. In outline:
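Exogenous NR-Gal4 chimera activity was assessed in HepG2 cells bearing transfected GAL4-UAS reporters. After 24 h dosing, total RNA underwent RT-PCR, fluorescent primer extension and HpaI digestion before capillary electrophoresis, with gain of signal scored against DMSO.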

Assay [2] has as its target Glucocorticoid receptor (Homo sapiens) (UniProt P04150). Description: ATG_GR_TRANS: Attagene TRANS-FACTORIAL HepG2 Assay for human Glucocorticoid Receptor (GR) (AID 2282978).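 Further: activators score as hits since higher reporter transcript over DMSO is fitted.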 The settings on record: HepG2 Attagene TRANS GR reporter, mRNA transcription. In outline:
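Exogenous NR-GAL4 fusion activity was assessed through induced GAL4-UAS reporter transcripts in transfected human HepG2 cells, quantified after 24 h by RT-PCR and fluorescent capillary electrophoresis with DMSO as baseline.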

A short description of assay [3]: ATG_M_06_TRANS: Attagene TRANS-FACTORIAL HepG2 Assay for M06 Transcription Factor (Internal Marker) (AID 2282983). The settings on record: HepG2 Attagene TRANS M06 internal marker reporter. In outline: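 Read-out: fluorescent reporter cDNA fragments resolved by capillary electrophoresis after RT-PCR and HpaI cut. Source cells were HepG2 carrying transfected multi-reporter GAL4 constructs, dosed 24 h. Increase over DMSO control analysed.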

In assay [4] the target is Transcriptional activator Myb (Homo sapiens) (UniProt P10242). Description: ATG_Myb_CIS: Attagene CIS-FACTORIAL HepG2 Assay for human Myeloblastosis (Myb) Proto-Oncogene Transcription Factor (AID 2282986; active means hit-call score of the fitted dose curve at least 0.9, where 1 is the maximum; inactive means score below 0.9). The settings on record: HepG2 Attagene CIS-FACTORIAL Myb reporter transcription; actives raise or lower the signal. In outline:
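In this HepG2 transient-transfection format, cis-regulated reporter mRNA is quantified 24 h post-dosing by RT-PCR with capillary electrophoresis, fitted bidirectionally to DMSO baseline.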

For assay [5], the target named is Bile acid receptor (Homo sapiens) (UniProt Q96RI1). The assay is described as follows: ATG_FXR_TRANS: Attagene TRANS-FACTORIAL HepG2 Assay for Farnesoid X Receptor (FXR) (AID 2282979).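 Further: hits raise reporter mRNA above DMSO so AC50 marks FXR activation.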 The conditions noted are these: HepG2 Attagene TRANS FXR-GAL4 reporter transcription. In outline:
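Read-out: fluorescent reporter transcripts quantified by capillary electrophoresis after RT-PCR of total RNA. Source cells were HepG2 transiently carrying chimeric NR-GAL4 plus GAL4-UAS reporter units, dosed 24 h. Activity fitted upward relative to DMSO baseline.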

Assay [6] deals with Nuclear receptor subfamily 4 group A member 2 (Homo sapiens) (UniProt P43354). Description: ATG_NURR1_TRANS: Attagene TRANS-FACTORIAL HepG2 Assay for human Nuclear Receptor Related Protein 1 (NURR1) (AID 2282985). The settings on record: HepG2 Attagene TRANS reporter, mRNA readout. In outline: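 Read-out: reporter mRNA induction by RT-PCR plus capillary electrophoresis with fluorescence detection, after 24 h dosing of transfected HepG2 cells. Exogenous NR-Gal4 chimera activity drives GAL4-UAS reporter; activity fitted upward versus DMSO.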

Assay [7] deals with Oxysterols receptor LXR-alpha (Homo sapiens) (UniProt Q13133). The assay is described as follows: ATG_LXRa_TRANS: Attagene TRANS-FACTORIAL HepG2 Assay for human Liver X Receptor alpha (LXRa) (AID 2282980). The settings on record: HepG2 Attagene TRANS reporter, LXRa transactivation. In outline:
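Read-out: reporter transcript levels by RT-PCR plus capillary electrophoresis, fluorescence intensity. Transiently transfected HepG2, exogenous NR-GAL4 chimera, GAL4-UAS reporters; 24 h compound exposure. Activity = increase over DMSO negative control.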

In assay [8] the target is Oxysterols receptor LXR-beta (Homo sapiens) (UniProt P55055). Description: ATG_LXRb_TRANS: Attagene TRANS-FACTORIAL HepG2 Assay for human Liver X Receptor beta (LXRb) (AID 2282981). The conditions noted are these: HepG2 Attagene TRANS GAL4-LXRb reporter, mRNA. In outline: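 Readout: fluorescent reporter mRNA fragments resolved by capillary electrophoresis after RT-PCR. System: transiently transfected human HepG2, exogenous LXRb-Gal4 chimera driving GAL4-UAS reporter, 24 h dosing. Activity fitted upward against DMSO baseline.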

The target in assay [9] is Hepatocyte nuclear factor 4-alpha (Homo sapiens) (UniProt P41235). The assay is described as follows: ATG_HNF4a_TRANS: Attagene TRANS-FACTORIAL HepG2 Assay for human Hepatocyte Nuclear Factor 4 alpha (HNF4a) (AID 2282982). The conditions noted are these: HepG2 HNF4a transactivation reporter, mRNA readout. In outline: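 Transient MRTU transfection of HepG2, 24 h dosing. Readout: reporter mRNA via RT-PCR + capillary electrophoresis, fluorescence; activity fit upward relative to DMSO control.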

Assay [10] in a line: ATG_M_32_TRANS: Attagene TRANS-FACTORIAL HepG2 Assay for M32 Transcription Factor (Internal Marker) (AID 2282984).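 Further: transcript level of a background control reporter unit measured by RT-PCR and capillary electrophoresis.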 The conditions noted are these: HepG2 Attagene TRANS M32 internal marker reporter. In outline: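 Read-out: fluorescent reporter cDNA fragments resolved by capillary electrophoresis after RT-PCR of total RNA. Transfected HepG2 cells were exposed to chemical for 24 h. Activity scored in the positive direction relative to DMSO.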

Results filed as inconclusive are left out. Calls of active or inactive are those of the source. How the source made its calls, unless noted: active means hit-call score of the fitted dose curve at least 0.9, where 1 is the maximum; inconclusive means response in the unintended direction; inactive means score below 0.9.

Bile acid receptor (Homo sapiens), sequence (Q96RI1 whole entry, looked up, the tested form may be a part): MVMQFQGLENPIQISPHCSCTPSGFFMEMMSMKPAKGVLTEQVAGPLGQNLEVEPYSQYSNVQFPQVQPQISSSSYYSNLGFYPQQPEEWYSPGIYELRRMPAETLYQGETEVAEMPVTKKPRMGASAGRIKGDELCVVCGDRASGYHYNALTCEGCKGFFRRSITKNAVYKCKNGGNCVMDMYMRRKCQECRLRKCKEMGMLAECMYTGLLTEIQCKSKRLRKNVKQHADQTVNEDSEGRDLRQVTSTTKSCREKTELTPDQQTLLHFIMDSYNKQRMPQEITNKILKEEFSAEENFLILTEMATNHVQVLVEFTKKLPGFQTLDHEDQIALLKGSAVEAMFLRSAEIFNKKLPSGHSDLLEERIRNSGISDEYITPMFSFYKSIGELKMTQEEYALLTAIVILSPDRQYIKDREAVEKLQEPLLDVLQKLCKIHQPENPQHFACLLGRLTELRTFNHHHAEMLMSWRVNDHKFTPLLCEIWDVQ
Estrogen-related receptor gamma (Homo sapiens), sequence (P62508 whole entry, looked up, the tested form may be a part): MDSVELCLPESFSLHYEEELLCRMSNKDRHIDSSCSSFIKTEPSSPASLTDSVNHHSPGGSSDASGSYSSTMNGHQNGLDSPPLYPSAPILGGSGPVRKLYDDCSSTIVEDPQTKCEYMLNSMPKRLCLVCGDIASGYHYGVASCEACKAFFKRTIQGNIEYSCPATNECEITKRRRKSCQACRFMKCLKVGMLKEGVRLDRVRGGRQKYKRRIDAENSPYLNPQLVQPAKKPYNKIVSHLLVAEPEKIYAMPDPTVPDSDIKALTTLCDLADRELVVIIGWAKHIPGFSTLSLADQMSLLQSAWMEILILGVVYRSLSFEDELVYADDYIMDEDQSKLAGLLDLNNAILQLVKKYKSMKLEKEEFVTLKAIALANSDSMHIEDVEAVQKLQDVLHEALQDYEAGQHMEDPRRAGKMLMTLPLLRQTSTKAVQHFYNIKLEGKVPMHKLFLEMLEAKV
Oxysterols receptor LXR-beta (Homo sapiens), sequence (P55055 whole entry, looked up, the tested form may be a part): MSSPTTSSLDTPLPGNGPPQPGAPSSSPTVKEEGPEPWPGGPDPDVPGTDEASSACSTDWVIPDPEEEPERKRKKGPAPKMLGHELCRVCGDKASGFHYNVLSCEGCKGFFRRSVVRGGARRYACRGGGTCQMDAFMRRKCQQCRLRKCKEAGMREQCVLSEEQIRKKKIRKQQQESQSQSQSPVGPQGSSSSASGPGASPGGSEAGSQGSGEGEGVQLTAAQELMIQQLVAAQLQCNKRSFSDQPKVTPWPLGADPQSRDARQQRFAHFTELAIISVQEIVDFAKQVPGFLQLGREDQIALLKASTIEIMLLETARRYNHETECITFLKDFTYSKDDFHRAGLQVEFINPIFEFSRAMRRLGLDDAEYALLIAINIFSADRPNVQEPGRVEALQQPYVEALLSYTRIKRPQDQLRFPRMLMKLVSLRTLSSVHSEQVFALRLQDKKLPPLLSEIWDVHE
Nuclear receptor subfamily 4 group A member 2 (Homo sapiens), sequence (P43354 whole entry, looked up, the tested form may be a part): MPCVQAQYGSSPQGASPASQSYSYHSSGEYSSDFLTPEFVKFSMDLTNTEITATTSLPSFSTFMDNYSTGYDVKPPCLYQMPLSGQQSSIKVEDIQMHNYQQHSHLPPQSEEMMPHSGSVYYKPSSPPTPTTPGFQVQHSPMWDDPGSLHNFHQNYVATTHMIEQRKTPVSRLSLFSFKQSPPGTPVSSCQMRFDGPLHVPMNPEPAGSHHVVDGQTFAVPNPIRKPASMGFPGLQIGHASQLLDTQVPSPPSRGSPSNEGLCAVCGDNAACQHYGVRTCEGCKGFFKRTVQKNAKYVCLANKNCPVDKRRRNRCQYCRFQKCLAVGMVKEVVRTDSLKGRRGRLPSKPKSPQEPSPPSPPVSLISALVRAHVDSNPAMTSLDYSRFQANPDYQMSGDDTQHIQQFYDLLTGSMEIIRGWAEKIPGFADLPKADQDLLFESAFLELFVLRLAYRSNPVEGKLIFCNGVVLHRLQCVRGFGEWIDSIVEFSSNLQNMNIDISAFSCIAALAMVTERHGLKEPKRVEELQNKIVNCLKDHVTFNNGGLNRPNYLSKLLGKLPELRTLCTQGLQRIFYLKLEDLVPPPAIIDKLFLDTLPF
Glucocorticoid receptor (Homo sapiens), sequence (P04150 whole entry, looked up, the tested form may be a part): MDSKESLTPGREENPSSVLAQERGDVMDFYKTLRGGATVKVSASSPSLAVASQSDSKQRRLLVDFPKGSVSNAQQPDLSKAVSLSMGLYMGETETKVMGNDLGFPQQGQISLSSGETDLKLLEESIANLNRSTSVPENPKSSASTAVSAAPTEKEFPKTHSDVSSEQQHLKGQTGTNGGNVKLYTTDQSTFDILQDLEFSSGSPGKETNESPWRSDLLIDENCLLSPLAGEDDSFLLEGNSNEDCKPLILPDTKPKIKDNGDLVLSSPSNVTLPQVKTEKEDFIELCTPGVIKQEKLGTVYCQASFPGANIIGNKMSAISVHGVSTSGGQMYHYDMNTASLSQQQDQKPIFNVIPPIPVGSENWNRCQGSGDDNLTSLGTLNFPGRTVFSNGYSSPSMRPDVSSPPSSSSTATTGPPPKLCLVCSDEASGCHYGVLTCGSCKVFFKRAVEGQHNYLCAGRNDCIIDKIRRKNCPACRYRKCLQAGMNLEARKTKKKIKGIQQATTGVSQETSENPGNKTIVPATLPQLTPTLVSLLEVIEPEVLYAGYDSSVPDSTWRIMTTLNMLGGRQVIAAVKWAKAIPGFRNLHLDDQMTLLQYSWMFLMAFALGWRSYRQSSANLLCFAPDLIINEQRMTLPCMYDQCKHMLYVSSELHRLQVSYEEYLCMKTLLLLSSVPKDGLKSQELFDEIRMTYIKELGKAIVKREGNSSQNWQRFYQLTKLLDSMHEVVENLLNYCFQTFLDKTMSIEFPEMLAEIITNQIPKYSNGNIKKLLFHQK
Hepatocyte nuclear factor 4-alpha (Homo sapiens), sequence (P41235 whole entry, looked up): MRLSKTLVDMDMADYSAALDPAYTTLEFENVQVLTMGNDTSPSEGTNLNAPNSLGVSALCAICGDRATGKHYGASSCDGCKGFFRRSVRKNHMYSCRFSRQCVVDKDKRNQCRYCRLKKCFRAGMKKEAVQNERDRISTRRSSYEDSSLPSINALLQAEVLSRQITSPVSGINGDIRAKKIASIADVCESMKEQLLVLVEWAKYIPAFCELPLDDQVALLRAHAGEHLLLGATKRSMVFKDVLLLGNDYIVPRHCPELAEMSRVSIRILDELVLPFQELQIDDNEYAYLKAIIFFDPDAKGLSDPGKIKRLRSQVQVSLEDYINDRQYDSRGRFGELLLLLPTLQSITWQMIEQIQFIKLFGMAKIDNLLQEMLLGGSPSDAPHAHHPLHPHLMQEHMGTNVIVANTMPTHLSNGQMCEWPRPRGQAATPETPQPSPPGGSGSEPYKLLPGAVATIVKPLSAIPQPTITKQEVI
Oxysterols receptor LXR-alpha (Homo sapiens), sequence (Q13133 whole entry, looked up, the tested form may be a part): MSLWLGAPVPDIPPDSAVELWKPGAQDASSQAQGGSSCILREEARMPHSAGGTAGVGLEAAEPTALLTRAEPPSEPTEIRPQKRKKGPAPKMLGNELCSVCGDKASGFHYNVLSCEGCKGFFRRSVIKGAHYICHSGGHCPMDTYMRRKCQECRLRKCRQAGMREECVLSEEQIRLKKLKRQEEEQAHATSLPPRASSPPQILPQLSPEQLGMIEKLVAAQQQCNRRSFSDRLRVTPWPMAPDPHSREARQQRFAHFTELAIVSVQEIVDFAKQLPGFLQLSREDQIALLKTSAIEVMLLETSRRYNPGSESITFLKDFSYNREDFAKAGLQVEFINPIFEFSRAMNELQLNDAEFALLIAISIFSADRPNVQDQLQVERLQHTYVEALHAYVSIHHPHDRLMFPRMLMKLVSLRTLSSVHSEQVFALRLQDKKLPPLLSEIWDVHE
Transcriptional activator Myb (Homo sapiens), sequence (P10242 whole entry, looked up): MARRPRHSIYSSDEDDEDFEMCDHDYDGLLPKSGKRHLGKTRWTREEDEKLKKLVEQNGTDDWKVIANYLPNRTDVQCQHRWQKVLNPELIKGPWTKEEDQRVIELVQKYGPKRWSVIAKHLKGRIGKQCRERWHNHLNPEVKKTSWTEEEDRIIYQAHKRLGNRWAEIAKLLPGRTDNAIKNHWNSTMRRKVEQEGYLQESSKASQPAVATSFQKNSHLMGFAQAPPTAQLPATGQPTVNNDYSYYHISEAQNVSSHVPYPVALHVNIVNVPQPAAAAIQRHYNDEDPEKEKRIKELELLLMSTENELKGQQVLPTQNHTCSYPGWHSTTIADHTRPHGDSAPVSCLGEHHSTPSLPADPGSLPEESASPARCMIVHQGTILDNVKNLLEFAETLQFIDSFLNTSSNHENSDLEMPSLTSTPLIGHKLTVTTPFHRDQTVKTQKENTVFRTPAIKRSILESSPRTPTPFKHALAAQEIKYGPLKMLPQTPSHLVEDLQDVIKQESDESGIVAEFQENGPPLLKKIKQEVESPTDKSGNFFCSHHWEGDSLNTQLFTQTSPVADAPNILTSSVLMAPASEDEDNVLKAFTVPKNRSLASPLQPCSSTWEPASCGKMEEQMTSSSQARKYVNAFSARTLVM

As for `OCCCCl`, the compound was called inactive in [1], in assay [2], in [3] and in assay [4].

On to `CCCCCCCC/C=C\CCCCCCCC(=O)OCC(O)CO` (stereo not drawn), for which the compound was called inactive in assay [1], in assay [2], in assay [5], in assay [3], in assay [6] and in assay [4].

In the case of `CCOC(C=C(C)CCC=C(C)C)OCC`, the call in assay [1], in [6] and in assay [4] was inactive.

Turning to `FC(F)(F)C(F)(F)C(F)(F)C(F)(F)C(F)(F)C(F)(F)C(F)(F)CCI`, the result in assay [2], in assay [5], in assay [7], in assay [8], in assay [9] and in assay [3] was inactive. Moreover, the compound was called inactive in assay [10] and in [4].

As for `CCC(=O)OC(C)c1ccccc1` (stereo not drawn), the call in assay [1], in [5], in [8], in [9], in [3] and in assay [6] was inactive. In addition, in assay [4], the compound was classed as inactive.

On to `CN1CN(C)CN(C)C1`, for which the compound was classed as inactive in assay [1], in assay [5], in assay [8], in assay [3] and in assay [4].

Turning to `C=C(C)CCCC`, the result in assay [1], in [2], in assay [5], in assay [7], in [10] and in assay [4] was inactive.

For the compound `NC(=O)C(F)(F)C(F)(F)C(F)(F)F`, the result in assay [1], in [2], in assay [5], in assay [8], in [3] and in [6] was inactive. For the same compound, in [4], the result was inactive.

Regarding `Cc1ccc([N+](=O)[O-])c(C)c1`, the result in assay [1], in assay [5], in assay [7], in assay [9], in assay [3] and in assay [6] was inactive. In addition, the outcome in [4] was inactive.

Consider `CO[Si](C)(CCC(F)(F)C(F)(F)C(F)(F)C(F)(F)C(F)(F)C(F)(F)F)OC`, for which the outcome in [1], in [5], in assay [8], in [10] and in assay [4] was inactive.

For orientation: AC50 means the concentration at which the activity in the assay is half-maximal. As to `OCC(F)(F)C(F)(F)C(F)(F)C(F)(F)C(F)(F)C(F)(F)C(F)(F)C(F)(F)CO`, the outcome in [2], in assay [5], in [8], in assay [3], in assay [10] and in assay [4] was inactive. For the same compound, the concentration at half-maximal activity (AC50) in assay [7] was 10.5 µM (active).

On to `OCCCC(F)(F)C(F)(F)C(F)(F)C(F)(F)C(F)(F)C(F)(F)C(F)(F)C(F)(F)F`, for which the result in [1], in assay [2], in [5], in assay [7], in assay [8] and in [3] was inactive. Further, the call in [4] was inactive. Further, the AC50 in assay [6] was 7.38 µM (active).

On to `CCCCCCCCCCCCC[N+](C)(C)Cc1ccccc1`, for which the result in [2], in assay [5], in assay [7], in assay [8], in [3] and in [10] was inactive. The result in [4] was inactive.

As to `CCCCCCCCCCCCCCCCC`, the compound was classed as inactive in [1], in assay [5], in assay [7], in [8], in [9] and in [3]. For the same compound, the compound was classed as inactive in [4].

For the compound `C=CC(=O)OCC(F)(F)C(F)(F)C(F)(F)COC(=O)C=C`, the outcome in assay [1], in assay [5], in assay [8], in assay [9], in [3] and in assay [4] was inactive.

On to `Cc1ccc(O)c(-n2nc3ccccc3n2)c1`, for which the call in assay [1], in assay [5], in [7], in assay [8], in [3] and in assay [10] was inactive. Besides, the outcome in [4] was inactive.

`CCCCCCCC/C=C\CCCCCCCC(=O)N(C)CC(=O)O`: the call in [1], in assay [2], in assay [5], in [3], in assay [10] and in assay [4] was inactive.

With `O=C(O)CCC(F)(F)C(F)(F)C(F)(F)F`, the compound was called inactive in assay [1], in assay [5], in [7], in [8], in [3] and in [4].

For the compound `Nc1c(Br)cc([N+](=O)[O-])cc1Br`, the compound was called inactive in assay [1], in assay [5], in assay [7], in [9], in [3] and in assay [4].

With `CC(C)CC=C(C=O)c1ccccc1`, the compound was classed as inactive in [1], in [5], in assay [10] and in assay [4].

For `O=C(O)C(F)(F)C(F)(F)C(F)(F)C(F)(F)C(F)(F)C(F)(F)C(F)F`, the compound was called inactive in assay [2], in assay [5], in [7], in assay [8], in assay [3] and in assay [10]. The compound was classed as inactive in assay [4].

Take `O=C(c1ccccc1)c1ccc(O)cc1O`: the outcome in assay [2], in assay [5], in [7], in [8], in assay [9] and in assay [3] was inactive. Further, the result in assay [10], in [6] and in [4] was inactive.

Take `CCOC(=O)CC(=O)C(F)(F)C(F)(F)F`: the result in [1], in assay [2], in [5], in [7], in assay [8] and in assay [6] was inactive. Also, in assay [4], the compound was classed as inactive.

As for `Cc1ccc2c(c1)OCC(=O)CO2`, the compound was called inactive in assay [1], in assay [2], in assay [5], in [7], in assay [8] and in assay [4].

As to `O=C(Cl)C(F)(F)C(F)(F)C(F)(F)C(F)(F)C(F)(F)C(F)(F)F`, the call in [2], in [5], in assay [7], in assay [8], in [9] and in assay [3] was inactive. Besides, the result in assay [10], in [6] and in [4] was inactive.

`CSc1ccc(O)cc1C`: the outcome in assay [1], in assay [2], in [5] and in assay [4] was inactive.

As for `CCOC(=O)C1CC(=O)C(=C(O)C2CC2)C(=O)C1` (stereo not drawn), the compound was classed as inactive in assay [1], in assay [5], in assay [8], in [3] and in assay [4].

With `CCC(C)CO` (stereo not drawn), the compound was classed as inactive in assay [1], in assay [5], in [7], in [8], in [3] and in assay [6]. Besides, the result in assay [4] was inactive.

As to `O=S(=O)(OCC(F)(F)F)C(F)(F)C(F)(F)C(F)(F)C(F)(F)F`, the compound was classed as inactive in assay [1], in [2], in assay [5], in [7], in assay [3] and in [4]. Besides, the half-maximal activity concentration (AC50) in assay [6] is 65.2 µM (active).
